This is an account of results in PubChem BioAssay (NCATS).

Results filed as inconclusive are left out. Calls of active or inactive are those of the source. Unless noted, calls follow the shape of the full dose curve.

Assay [1] has as its target Bile acid receptor (Homo sapiens) (UniProt Q96RI1). Kind of assay: qHTS assay for small molecule antagonists of farnesoid X receptor signaling (AID 588526). Also: potency is read from the fitted curve at half-maximal effect. An outline of the steps: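 Concentration-response titrations were fitted to the Hill equation for half-maximal inhibition and maximal response, with data normalised to 50 uM chenodeoxycholic acid and DMSO control wells. Cells: FXR-UAS-bla HEK293T, dialyzed FBS.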
(Quantitative high-throughput screening tests each substance at several concentrations.)

The target in assay [2] is Peroxisome proliferator-activated receptor gamma (Homo sapiens) (UniProt P37231). Kind of assay: qHTS assay for small molecule antagonists of peroxisome proliferator-activated receptor gamma signaling (AID 588537; active = well fitted inhibition curve with a large enough effect in the signal ratio, with a control signal flat, not every such curve was filed as active; the % refers to the signal ratio;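 also: reporter cells co-stimulated with 50 nM rosiglitazone agonist during compound treatment; % of control where 0% means no effect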). An outline of the steps:
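PPAR-gamma-UAS-bla HEK293 cells (3000/well, 1% charcoal/dextran-stripped FBS) were preincubated 6-6.5 h at 37 C, given titrated compounds, then stimulated with 50 nM rosiglitazone for 16 h. Beta-lactamase activity was read with CCF4 dye; IC50 came from Hill fits.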

Assay [3] has as its target Vitamin D3 receptor (Homo sapiens) (UniProt P11473). Kind of assay: qHTS assay for small molecule antagonists of vitamin D receptor signaling (AID 588541).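 Also: receptor activated by calcitriol during compound treatment; series mostly up to about 77 µM; % is scaled to controls: 0 for no effect and ±100 for the full control effect.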 An outline of the steps:
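VDR-UAS-bla HEK293T cells (2000/well, 2% charcoal-stripped FBS) were treated with titrated compounds plus 1-alpha,25-dihydroxyvitamin D3 (50 nM or 3 nM final) for 16 h at 37 C. CCF4 beta-lactamase fluorescence was read; Hill fits gave IC50.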

For assay [4] the target is unchanged. Kind of assay: qHTS assay for small molecule agonists of vitamin D receptor signaling (AID 588543).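 Also: 0% = DMSO basal and 100% = reference agonist control.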 Put shortly:
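β-lactamase reporter, VDR-UAS-bla HEK293T, agonist mode. Cells plated 5 h at 37 °C, compound titration 16 h at 37 °C, CCF4 dye 2 h RT, ratio 460/530 nm. Hill fit → EC50, efficacy vs 50 nM 1α,25-(OH)2D3.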

Assay [5] is described as follows: qHTS assay for small molecule agonists of retinoid X receptor alpha signaling (AID 588544). The settings on record: HEK293T RXRa-UAS-bla, beta-lactamase reporter, 18 h; 530 nm emission.
Assay [6] can be described thus: qHTS assay for small molecule agonists of the antioxidant response element (ARE) signaling pathway (AID 651741; active = well fitted activation curve with a large enough effect in the signal ratio; the % refers to the signal ratio; also: potency is read from the fitted curve at half-maximal effect; as to activation: % of control where 0% means no effect). Put shortly:
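ARE-bla HepG2 cells (beta-lactamase reporter under ARE control) were plated at 2,000 cells/well, preincubated 5 h at 37 C/5% CO2, then treated with DMSO-dissolved compounds for 16 h at 37 C; LiveBLAzer B/G FRET substrate added, fluorescence read after 2 h at room temperature.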

The nature of assay [7]: qHTS assay for small molecule activators of the human pregnane X receptor (PXR) signaling pathway (AID 720659; call rule not given here; also: 0% is about no effect).
Assay [8] in a line: qHTS assay for small molecule activators of the nuclear factor-kappa B (NF-kB) signaling pathway (AID 651749; active = well fitted activation curve with a large enough effect in the signal ratio; the % refers to the signal ratio; also: series mostly up to about 77 µM; % of control where 0% means no effect). As to conditions: NF-kB-bla ME-180 cells, beta-lactamase FRET ratio, 16 h; activation: stronger effect = higher value. Put shortly:
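ME-180 cells stably carrying a beta-lactamase reporter under an NF-kB response element were exposed to compound or DMSO vehicle for 16 hr at 37C, 5% CO2. Pathway activation was read by FRET, since reporter expression disrupts FRET.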

The target in assay [9] is Bile acid receptor (Homo sapiens) (UniProt Q96RI1). Kind of assay: qHTS assay for small molecule agonists of farnesoid X receptor signaling (AID 588527).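 Also: series mostly up to about 77 µM; 0% = vehicle basal and 100% = reference agonist.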 The settings on record: HEK293T FXR-UAS-bla, beta-lactamase ratio, 16 h; activation: stronger effect = higher value. An outline of the steps: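 FXR-UAS-bla HEK293T cells (10% dialyzed FBS) preincubated 5-7 h at 37 C, then compounds at up to 92 uM for 16 h at 37 C. CCF4 beta-lactamase read-out after 2 h RT. Normalized to chenodeoxycholic acid (100 uM) and DMSO; Hill fit gave EC50 and efficacy.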
Chain of Bile acid receptor (Homo sapiens) (Q96RI1 whole entry, looked up): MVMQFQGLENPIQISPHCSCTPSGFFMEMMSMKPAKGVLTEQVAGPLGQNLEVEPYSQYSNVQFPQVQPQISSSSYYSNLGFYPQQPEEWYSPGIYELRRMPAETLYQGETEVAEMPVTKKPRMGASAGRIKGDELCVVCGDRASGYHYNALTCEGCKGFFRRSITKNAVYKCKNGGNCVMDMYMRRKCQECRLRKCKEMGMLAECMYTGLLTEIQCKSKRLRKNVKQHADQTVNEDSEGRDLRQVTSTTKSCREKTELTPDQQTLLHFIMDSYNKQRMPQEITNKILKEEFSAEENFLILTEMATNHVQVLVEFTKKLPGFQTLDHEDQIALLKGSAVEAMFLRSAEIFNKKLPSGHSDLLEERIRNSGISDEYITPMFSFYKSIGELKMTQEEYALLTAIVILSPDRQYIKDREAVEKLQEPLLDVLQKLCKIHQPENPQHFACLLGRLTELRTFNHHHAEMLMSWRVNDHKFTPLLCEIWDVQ

In assay [10] the target is Androgen receptor (Homo sapiens) (UniProt P10275). Briefly: qHTS assay for small molecule agonists of androgen receptor signaling (AID 588515; active = well fitted curve in the direction sought with a large enough effect in the signal ratio, with a control signal flat; the % refers to the signal ratio; also: % is scaled to controls: 0 for no effect and ±100 for the full control effect). As to conditions: AR-UAS-bla HEK293, beta-lactamase ratio, agonist 16 h; stronger effect = higher value. Put shortly: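 EC50 and efficacy came from Hill fits of titrations (up to 92 uM) normalized to 30 nM R1881 as 100% and DMSO as 0%. Compound exposure was 16 h at 37 C on AR-UAS-bla HEK293 cells, with a 405/460/530 nm CCF4 fluorescence read.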
Chain of Androgen receptor (Homo sapiens) (P10275 whole entry, looked up): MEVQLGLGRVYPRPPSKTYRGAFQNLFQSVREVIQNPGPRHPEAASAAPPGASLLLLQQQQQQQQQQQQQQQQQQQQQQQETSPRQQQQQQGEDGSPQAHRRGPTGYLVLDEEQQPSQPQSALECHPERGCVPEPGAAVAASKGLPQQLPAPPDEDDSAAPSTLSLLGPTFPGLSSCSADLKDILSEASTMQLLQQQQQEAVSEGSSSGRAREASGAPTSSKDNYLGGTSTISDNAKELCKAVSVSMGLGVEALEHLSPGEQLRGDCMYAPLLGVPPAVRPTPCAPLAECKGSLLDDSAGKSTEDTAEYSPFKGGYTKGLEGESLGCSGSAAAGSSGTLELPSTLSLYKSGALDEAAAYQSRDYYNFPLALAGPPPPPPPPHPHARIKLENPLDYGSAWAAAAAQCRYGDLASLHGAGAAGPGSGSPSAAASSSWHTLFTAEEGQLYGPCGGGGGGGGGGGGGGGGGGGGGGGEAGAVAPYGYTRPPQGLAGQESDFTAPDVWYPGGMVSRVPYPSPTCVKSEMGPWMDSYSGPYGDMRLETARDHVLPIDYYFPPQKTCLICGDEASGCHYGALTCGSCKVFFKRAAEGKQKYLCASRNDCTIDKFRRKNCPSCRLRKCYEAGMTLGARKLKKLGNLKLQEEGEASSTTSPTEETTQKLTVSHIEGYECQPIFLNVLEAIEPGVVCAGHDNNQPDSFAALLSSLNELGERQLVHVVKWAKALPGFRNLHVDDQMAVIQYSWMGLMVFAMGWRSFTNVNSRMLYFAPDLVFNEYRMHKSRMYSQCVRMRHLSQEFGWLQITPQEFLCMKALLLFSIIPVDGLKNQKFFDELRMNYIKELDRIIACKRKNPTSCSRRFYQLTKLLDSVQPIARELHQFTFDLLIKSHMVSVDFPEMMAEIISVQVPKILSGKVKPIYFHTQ

Assay [11] has the same target. Briefly: qHTS assay for small molecule antagonists of androgen receptor signaling (AID 588516; active = well fitted curve in the direction sought with a large enough effect in the signal ratio, with a control signal flat, not every such curve was filed as active; the % refers to the signal ratio; also: % is scaled to controls: 0 for no effect and ±100 for the full control effect). Put shortly: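 HEK293 AR-UAS-bla cells, 10% dialyzed FBS medium; cpd titration + R1881 10 nM final, 16 h 37 C; CCF4 2 h RT; FRET ratio; IC50/efficacy via Hill fit.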

Chain of Vitamin D3 receptor (Homo sapiens) (P11473 whole entry, looked up): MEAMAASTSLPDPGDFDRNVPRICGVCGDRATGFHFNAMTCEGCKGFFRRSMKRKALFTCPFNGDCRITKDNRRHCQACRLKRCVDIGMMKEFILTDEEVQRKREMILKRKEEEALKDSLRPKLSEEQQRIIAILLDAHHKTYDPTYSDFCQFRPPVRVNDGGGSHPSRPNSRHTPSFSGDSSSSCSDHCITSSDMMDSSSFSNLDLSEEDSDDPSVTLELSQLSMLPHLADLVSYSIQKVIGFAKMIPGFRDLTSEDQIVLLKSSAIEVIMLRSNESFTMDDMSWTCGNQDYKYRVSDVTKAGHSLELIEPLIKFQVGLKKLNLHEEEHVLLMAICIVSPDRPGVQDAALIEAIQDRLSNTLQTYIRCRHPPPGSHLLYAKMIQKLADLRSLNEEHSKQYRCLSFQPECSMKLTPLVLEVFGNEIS
Chain of Peroxisome proliferator-activated receptor gamma (Homo sapiens) (P37231 whole entry, looked up): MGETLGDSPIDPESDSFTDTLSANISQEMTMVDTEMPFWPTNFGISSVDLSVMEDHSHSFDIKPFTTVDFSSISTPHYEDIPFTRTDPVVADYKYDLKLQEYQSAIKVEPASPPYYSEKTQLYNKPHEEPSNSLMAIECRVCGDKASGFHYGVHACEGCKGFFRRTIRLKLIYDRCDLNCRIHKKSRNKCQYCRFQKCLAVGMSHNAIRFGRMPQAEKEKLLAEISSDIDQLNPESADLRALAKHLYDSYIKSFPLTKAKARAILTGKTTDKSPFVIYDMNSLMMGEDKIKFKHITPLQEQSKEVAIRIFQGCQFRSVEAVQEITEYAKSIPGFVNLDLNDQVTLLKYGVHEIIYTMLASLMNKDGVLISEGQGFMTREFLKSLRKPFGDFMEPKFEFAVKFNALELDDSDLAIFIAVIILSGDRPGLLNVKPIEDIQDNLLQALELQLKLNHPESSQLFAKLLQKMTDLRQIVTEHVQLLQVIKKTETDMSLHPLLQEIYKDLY

Regarding `CC(C)C1(C)N=C(c2ncccc2C(=O)O)NC1=O` (configuration not stated), the Potency result in assay [1], in [2], in [3] and in [6] was “inactive” in each case. Further, the outcome in assay [4] and in [7] was inactive. Also, the max response in assay [5] is -12.1%.
In the case of `CC1(C)CON(Cc2ccccc2Cl)C1=O`, the Potency result in assay [2] and in assay [3] was “inactive” in each case. Moreover, the max response in [5] worked out at 5.44%. For the same compound, the activation in assay [8] is 0.414% (inactive).
For `COC(=O)N(C(=O)N1COC2(C(=O)OC)Cc3cc(Cl)ccc3C2=N1)c1ccc(OC(F)(F)F)cc1` (configuration not stated), the Potency result in assay [3] was “inactive”. Besides, the compound was classed as inactive in assay [4].
In the case of `C=C(C)C(=O)OCC(CC)CCCC` (configuration not stated), the Potency result in [3] and in assay [6] was “inactive” in each case. Besides, the max response in assay [5] is -20.3%. Besides, the activation in assay [8] was -0.248% (inactive). Further, the compound was classed as inactive in [7].
As to `ClC1=C(Cl)C2(Cl)C3C4OC4C(Cl)C3C1(Cl)C2(Cl)Cl` (configuration not stated), the Potency result in [2] and in [3] was “inactive” in each case. In addition, the activation in assay [8] was 4.48% (inactive).
For `CCC[CH2][Sn]([Cl])([CH2]CCC)[CH2]CCC`, the Potency in assay [1] was 35.5 µM (active); in assay [6], 24.3 µM (active). In assay [9], the activation was 7.19% (inactive). The max response in assay [5] is -0.857%.
In the case of `CCC(C)Nc1c([N+](=O)[O-])cc(C(C)(C)C)cc1[N+](=O)[O-]` (configuration not stated), the Potency result in [2] and in [3] was “inactive” in each case. Also, the result in [4] was inactive. The max response in assay [5] is -9.41%.
`Brc1ccc(Oc2ccccc2)cc1`: the Potency result in assay [2] and in assay [3] was “inactive” each time. Moreover, the compound was classed as inactive in assay [4] and in assay [7]. For the same compound, the max response in assay [5] was -12.9%. Also, the activation in [8] was -2.79% (inactive).
In the case of `N#CN=C1SCCN1Cc1ccc(Cl)nc1`, the Potency result in assay [2] and in assay [6] was “inactive” in each case. The max response in [5] is 6.15%. For the same compound, in [8], the activation is -0.492% (inactive).
With `CC1=C(C(=O)Nc2ccccc2)S(=O)(=O)CCO1`, the activation in assay [9] was -2.72% (inactive); in assay [8], -0.594% (inactive). The Potency in [6] was 8.63 µM (active). Moreover, the compound was called inactive in [7].
Take `CCCCNC(=O)OCC#CI`: the activation in assay [9] is 1.93% (inactive). Moreover, in assay [2], the Potency result is “inactive”. Further, in [7], the outcome was inactive.
`CCCCOCN(C(=O)CCl)c1c(CC)cccc1CC`: the Potency result in assay [1] is “inactive”. Also, the activation in assay [9] was -0.328% (inactive). The compound was classed as inactive in assay [4]. Also, the Potency in assay [6] was 24.3 µM (active).
As to `COC[C@H](C)N(C(=O)CCl)c1c(C)csc1C`, the Potency result in assay [1] and in assay [3] was “inactive” in each case. The compound was called inactive in assay [4]. Besides, in [6], the Potency was 19.3 µM (active). In addition, in assay [8], the activation was -0.69% (inactive).
Take `CC(C)(C)C(O)/C(=C\c1ccc(Cl)cc1Cl)n1cncn1` (configuration not stated): the activation in assay [9] was 1.69% (inactive). The Potency result in [3] is “inactive”.
On to `COC(=O)/C=C(\C)OP(=O)(OC)OC`, for which the activation in assay [9] was 7.79% (inactive). Besides, the Potency result in [3] and in [6] was “inactive” throughout. Further, the max response in assay [5] is -22.9%.
For the compound `O=C(O)C(F)(F)C(F)(F)C(F)(F)C(F)(F)C(F)(F)C(F)(F)C(F)(F)C(F)(F)C(F)(F)F`, the Potency result in assay [2] is “inactive”. The outcome in assay [7] was inactive.
In the case of `Cc1cccc2sc3nncn3c12`, the Potency entry in assay [1] was “inactive”. In addition, the activation in assay [9] is -0.105% (inactive); in assay [8], 0.0956% (inactive). For the same compound, the max response in assay [5] stood at 0.611%. In addition, the Potency in [6] was 2.73 µM (active).
As for `CCC(C)(C)c1cc(-n2nc3ccccc3n2)c(O)c(C(C)(C)CC)c1`, the activation in assay [10] was 3.42% (inactive); in assay [8] it was -0.182% (inactive). Moreover, the Potency result in assay [11] and in [3] was “inactive” each time. For the same compound, the outcome in assay [4] and in assay [7] was inactive. Besides, the Potency in assay [6] is 30.6 µM (active).
Regarding `CCCCOC(=O)c1ccccc1C(=O)O`, the figures for the activation in assay [10], in assay [9] and in assay [8] were 5.7% (inactive), -1.61% (inactive) and 1.8% (inactive), respectively. Besides, the Potency result in [1] and in assay [2] was “inactive” each time. Further, the max response in assay [5] is -15.3%. The compound was classed as inactive in [7].
